Inconclusive results are not listed. Active and inactive are the calls of the source. Unless noted, calls follow the shape of the dose curve; as a rule, active = well fitted curve in the direction sought with a large enough effect in the repeat runs; inconclusive = weak or mixed curves; inactive = flat fitted curve, though single readings scatter.
How the values were obtained:
[1] = qHTS assay to test for compound auto fluorescence at 535 nm (green) in HEK293 cells (AID 720680)
[2] = qHTS assay to test for compound auto fluorescence at 460 nm (blue) in HEK293 cell free culture (AID 720681)
Outline: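 Blue fluorescence (Ex 405/Em 460 nm, triamterene-equivalent) was read immediately after pin transfer of compound or DMSO into medium (DMEM, 10% FBS) without cells.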

[3] = qHTS assay to test for compound auto fluorescence at 535 nm (green) in HEK293 cell free culture (AID 720682)
Outline: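 Green-label autofluorescence (485 nm excitation, 535 nm emission) measured on compound added to cell-free culture medium (DMEM, 10% FBS). Output is expressed relative to fluorescein.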

[4] = qHTS assay to test for compound auto fluorescence at 590 nm (red) in HEK293 cell free culture (AID 720683)
Outline: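 Red-channel autofluorescence of compounds in culture medium (DMEM, 10% FBS), no cells, measured at 540/590 nm. Rose Bengal sodium is the reference fluorophore for equivalence.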

[5] = qHTS assay to test for compound auto fluorescence at 590 nm (red) in HepG2 cell free culture (AID 720684)
Outline: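 Steps: dispense MEM/10% FBS medium, no cells; pin compound or DMSO vehicle; read red channel, Ex/Em 540/590 nm. Output given as Rose Bengal sodium equivalents.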

[6] = qHTS assay to test for compound auto fluorescence at 460 nm (blue) in HepG2 cell free culture (AID 720685)
Outline: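 Compound (23 nL) or DMSO pinned into cell-free MEM with 10% FBS; blue fluorescence read at 405/460 nm excitation/emission, expressed as auto-fluorescence equivalency to triamterene.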

[7] = qHTS assay to test for compound auto fluorescence at 535 nm (green) in HepG2 cell free culture (AID 720686)
[8] = qHTS assay to test for compound auto fluorescence at 460 nm (blue) in HepG2 cells (AID 720687)
Outline: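 Blue-channel autofluorescence (Ex/Em 405/460 nm, triamterene-equivalent) was measured after 1 hr compound exposure at 37 C, 5% CO2. Cells were HepG2, plated overnight at 37 C in MEM plus 10% FBS.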

[9] = molecular target: Glucocorticoid receptor (Homo sapiens) (UniProt P04150); experiment: qHTS assay to identify small molecule agonists of the glucocorticoid receptor (GR) signaling pathway (AID 720691; active = well fitted activation curve with a large enough effect in the signal ratio in the repeat runs, not every such curve was filed as active; the % refers to the signal ratio)
Sequence of Glucocorticoid receptor (Homo sapiens) (P04150 whole entry, looked up): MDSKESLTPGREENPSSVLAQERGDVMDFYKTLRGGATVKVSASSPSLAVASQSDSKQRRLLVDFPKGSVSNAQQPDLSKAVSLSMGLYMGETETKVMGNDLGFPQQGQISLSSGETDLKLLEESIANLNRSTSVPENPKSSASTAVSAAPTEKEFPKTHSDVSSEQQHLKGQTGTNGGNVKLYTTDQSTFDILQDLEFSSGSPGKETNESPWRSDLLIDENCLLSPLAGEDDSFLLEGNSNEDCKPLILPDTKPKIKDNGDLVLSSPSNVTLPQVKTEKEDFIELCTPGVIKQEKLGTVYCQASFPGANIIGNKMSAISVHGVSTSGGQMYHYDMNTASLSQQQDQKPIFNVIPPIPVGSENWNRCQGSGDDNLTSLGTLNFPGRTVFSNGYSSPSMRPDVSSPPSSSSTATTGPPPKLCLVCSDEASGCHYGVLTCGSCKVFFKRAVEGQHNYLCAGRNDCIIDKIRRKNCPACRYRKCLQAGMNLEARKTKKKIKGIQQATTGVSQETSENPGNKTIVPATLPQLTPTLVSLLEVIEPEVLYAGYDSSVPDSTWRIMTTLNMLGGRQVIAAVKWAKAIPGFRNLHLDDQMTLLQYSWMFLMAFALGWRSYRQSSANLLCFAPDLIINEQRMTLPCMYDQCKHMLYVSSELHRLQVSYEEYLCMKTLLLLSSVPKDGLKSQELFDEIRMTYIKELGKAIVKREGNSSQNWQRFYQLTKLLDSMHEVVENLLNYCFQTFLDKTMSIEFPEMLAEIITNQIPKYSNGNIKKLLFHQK
Outline: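 GR-bla HeLa cells carrying a GRE-driven beta-lactamase reporter, exposed to compounds for 18 h at 37 C. Reporter activation read as fluorescence after 2 h with LiveBLAzer B/G FRET substrate at room temperature.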

[10] = molecular target: Glucocorticoid receptor (Homo sapiens) (UniProt P04150); experiment: qHTS assay to identify small molecule antagonists of the glucocorticoid receptor (GR) signaling pathway (AID 720692; active = well fitted inhibition curve with a large enough effect in the signal ratio in the repeat runs, not every such curve was filed as active; the % refers to the signal ratio)
Outline: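 GR-bla HeLa cells carrying a GRE-driven beta-lactamase reporter received compound after 4 h plating, then dexamethasone (5 nM final). After 18 h at 37C, the FRET substrate was loaded for 2 h at room temperature and fluorescence read.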
% is scaled to controls: 0 for no effect and ±100 for the full control effect.

C=CCOCC(O)CO (stereo not given)
inactive: outcome [1] | outcome [2] | outcome [3] | outcome [4] | outcome [5] | outcome [6] | outcome [7] | outcome [8] | Potency [9] | Potency [10]

COCCOC[C@H](CC1(C(=O)NC2CCC(C(=O)O)CC2)CCCC1)C(=O)Oc1ccc2c(c1)CCC2 (stereo not given in full)
inactive: outcome [1] | outcome [2] | outcome [3] | outcome [4] | outcome [5] | outcome [6] | outcome [7] | outcome [8] | Potency [9] | Potency [10]

CC(C#N)(CCC(=O)O)N=NC(C)(C#N)CCC(=O)O (stereo not given)
inactive: outcome [1] | outcome [2] | outcome [3] | outcome [4] | outcome [5] | outcome [6] | outcome [7] | outcome [8] | Potency [9] | Potency [10]

CC12CCC(C(=O)C1=O)C2(C)C (stereo not given)
inactive: outcome [1] | outcome [2] | outcome [3] | outcome [4] | outcome [5] | outcome [6] | outcome [7] | outcome [8] | Potency [9] | Potency [10]

NC(N)=NCCN1CCCCCCC1
inactive: fluorescence, % of fluorescein [1] -0.017% [at 18.6 µM] | fluorescence, % of fluorescent control [2] -0.0671% [at 18.6 µM] | activity change [3] 0.0837% [at 18.6 µM] | fluorescence, % of fluorescent control [4] -0.0086% [at 18.6 µM] | fluorescence, % of Rose Bengal [5] -0.0563% [at 18.6 µM] | fluorescence, % of fluorescent control [6] 0.0071% [at 18.6 µM] | fluorescence, % of fluorescein control [7] 0.0218% [at 18.6 µM] | fluorescence, % of fluorescent control [8] -0.0842% [at 18.6 µM] | Potency [9] | Potency [10]

N[C@H](C(=O)O)[C@@H](O)c1ccc(O)c(O)c1
inactive: outcome [1] | outcome [2] | outcome [3] | outcome [4] | outcome [5] | outcome [6] | outcome [7] | outcome [8] | Potency [9] | Potency [10]

CC(=O)C1CCCCC1=O (stereo not given)
inactive: outcome [1] | outcome [2] | outcome [3] | outcome [4] | outcome [5] | outcome [6] | outcome [7] | outcome [8] | Potency [9] | Potency [10]

CC(=O)Nc1ccc(OCC(O)CNC(C)C)cc1 (stereo not given)
inactive: outcome [1] | outcome [2] | outcome [3] | outcome [4] | outcome [5] | outcome [6] | outcome [7] | outcome [8] | Potency [9] | Potency [10]

COc1cc(C)nc(-n2nc(C)cc2OC)n1
inactive: fluorescence, % of fluorescein [1] -0.0757% [at 18.6 µM] | fluorescence, % of fluorescent control [2] -0.0196% [at 18.6 µM] | activity change [3] -0.0111% [at 18.6 µM] | fluorescence, % of fluorescent control [4] 0.134% [at 18.6 µM] | fluorescence, % of Rose Bengal [5] -0.183% [at 18.6 µM] | fluorescence, % of fluorescent control [6] -0.138% [at 18.6 µM] | fluorescence, % of fluorescein control [7] -0.0352% [at 18.6 µM] | fluorescence, % of fluorescent control [8] -0.112% [at 18.6 µM] | Potency [9] | Potency [10]

Cc1ncc(COP(=O)(O)O)c(C=O)c1O
inactive: outcome [1] | outcome [2] | outcome [3] | outcome [4] | outcome [5] | outcome [6] | outcome [7] | outcome [8] | Potency [9] | Potency [10]

O=C(O)CCSCCC(=O)O
inactive: outcome [1] | outcome [2] | outcome [3] | outcome [4] | outcome [5] | outcome [6] | outcome [7] | outcome [8] | Potency [9] | Potency [10]

CCC(=O)OCc1ccccc1
inactive: outcome [1] | outcome [2] | outcome [3] | outcome [4] | outcome [5] | outcome [6] | outcome [7] | outcome [8] | Potency [9] | Potency [10]

O=S(=O)(O)c1cccc2c(S(=O)(=O)O)cccc12
inactive: outcome [1] | outcome [2] | outcome [3] | outcome [4] | outcome [5] | outcome [6] | outcome [7] | outcome [8] | Potency [9] | Potency [10]

C[N+]1(C)[C@@H]2CC(OC(=O)[C@H](CO)c3ccccc3)C[C@H]1[C@@H]1O[C@@H]12 (stereo not given in full)
inactive: outcome [1] | outcome [2] | outcome [3] | outcome [4] | outcome [5] | outcome [6] | outcome [7] | outcome [8] | Potency [9] | Potency [10]

CC(=O)c1cnccn1
inactive: outcome [1] | outcome [2] | outcome [3] | outcome [4] | outcome [5] | outcome [6] | outcome [7] | outcome [8] | Potency [9] | Potency [10]

CC1=CCC(O)(C(C)C)CC1 (stereo not given)
inactive: outcome [1] | outcome [2] | outcome [3] | outcome [4] | outcome [5] | outcome [6] | outcome [7] | outcome [8] | Potency [9] | Potency [10]

COc1ccc2cc1Oc1cc3c(cc1OC)CC[N+](C)(C)[C@H]3Cc1ccc(cc1)Oc1c(OC)c(OC)cc3c1[C@@H](C2)[N+](C)(C)CC3
inactive: outcome [1] | outcome [2] | outcome [3] | outcome [4] | outcome [5] | outcome [6] | outcome [7] | outcome [8] | Potency [9] | Potency [10]

CN(C)[C@@H]1C(=O)C(C(=O)NCN2CCCC2)=C(O)[C@@]2(O)C(=O)C3=C(O)c4c(O)cccc4[C@@](C)(O)C3C[C@@H]12 (stereo not given in full)
inactive: outcome [1] | outcome [2] | outcome [3] | outcome [4] | outcome [5] | outcome [6] | outcome [7] | outcome [8] | Potency [9] | Potency [10]

— PubChem BioAssay (Tox21)
